PubChem BioAssay (Tox21)
Inconclusive results are not listed. The source made the active and inactive calls. The call rests on the fitted dose curve; in most records, active means well fitted curve in the direction sought with a large enough effect in the repeat runs; inconclusive means weak or mixed curves; inactive means no such curve, though single readings can be large; an effect the other way counts as inactive or inconclusive.

Assay: qHTS assay to identify small molecule antagonists of the retinoic acid receptor (RAR) signaling pathway (AID 1159552; further: nearly all actives have a fitted effect of over 50% in size)
Conditions: C3RL4 RARE luciferase reporter, retinol-stimulated, 6 h; series mostly up to 92.4 µM; activity, negative = inhibition: at the top concentration
Summary of the method: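 Readout: luciferase luminescence, 30 min post-reagent at RT. Setup: C3RL4 RARE reporter cells, compounds plus retinol 1 uM final, 6 hr incubation at 37 C and 5% CO2.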
On the % scale 0 is the no-effect control and ±100 the full control effect.

**Q.** Which “activity, negative = inhibition” value does the source give for `CCOC(=O)C1(c2ccccc2)CCN(CCc2ccc(N)cc2)CC1` here?
**A.** -16.7% [at 42.5 µM] (inactive)

**Q.** With `O=C(Cc1ccccc1)OCc1ccccc1` as the molecule, how does the “activity, negative = inhibition” value read?
**A.** 89.6% (inactive)

**Q.** Which “activity, negative = inhibition” value does the source give for `CC(C)CC#N` here?
**A.** 77.3% (inactive)

**Q.** For `CCC#N`, which “activity, negative = inhibition” value is on record?
**A.** 7.33% (inactive)

**Q.** For `CC(=O)CCc1ccc2c(c1)OCO2`, which “activity, negative = inhibition” value is on record?
**A.** -2.06% (inactive)

**Q.** With `CCOP(=S)(OCC)Oc1ncn(-c2ccccc2)n1` as the molecule, how does the “activity, negative = inhibition” value read?
**A.** 59.1% (inactive)

**Q.** Which “activity, negative = inhibition” value does the source give for `CCOP(=S)(OCC)SCSP(=S)(OCC)OCC` here?
**A.** 112% (inactive)

**Q.** With `CCCCN(CCCCO)N=O` as the molecule, how does the “activity, negative = inhibition” value read?
**A.** -0.317% (inactive)

**Q.** For `CC(C(O)c1ccccc1)N(C)C/C=C/c1ccccc1` (stereo not drawn), which “activity, negative = inhibition” value is on record?
**A.** -18.1% [at 42.5 µM] (inactive)

**Q.** Which “activity, negative = inhibition” value does the source give for `c1cc[c]([Hg][c]2ccccc2)cc1` here?
**A.** -7.42% (inactive)

**Q.** With `COC(=O)C(C)Oc1ccc(Oc2ccc(Cl)cc2Cl)cc1` (stereo not drawn) as the molecule, how does the “activity, negative = inhibition” value read?
**A.** 11.2% (inactive)

**Q.** For `CC(C)(C)C(=O)C(Oc1ccc(Cl)cc1)n1cncn1` (stereo not drawn), which “activity, negative = inhibition” value is on record?
**A.** -2.21% (inactive)

**Q.** Which “activity, negative = inhibition” value does the source give for `CC(COc1ccc(Oc2ccccc2)cc1)Oc1ccccn1` (stereo not drawn) here?
**A.** 113% (inactive)

**Q.** With `COC(=O)COc1ccc(Cl)cc1Cl` as the molecule, how does the “activity, negative = inhibition” value read?
**A.** 1.86% (inactive)

**Q.** For `CNC(=O)Oc1c(C(C)(C)C)cc(C)cc1C(C)(C)C`, which “activity, negative = inhibition” value is on record?
**A.** 3.86% (inactive)

**Q.** Which “activity, negative = inhibition” value does the source give for `CC(=O)Nc1cc([As](=O)(O)O)ccc1O` here?
**A.** -36.5% [at 42.5 µM] (inactive)

**Q.** Which “activity, negative = inhibition” value does the source give for `CN1C(=S)CN=C(c2ccccc2)c2cc(Cl)ccc21` here?
**A.** -18.8% [at 42.5 µM] (inactive)

**Q.** Which “activity, negative = inhibition” value does the source give for `CCOP(=S)(OCC)SCSc1ccc(Cl)cc1` here?
**A.** 11.2% (inactive)

Assay: qHTS assay to identify small molecule agonists of the retinoic acid receptor (RAR) signaling pathway (AID 1159553); further: potency means the concentration at half of the fitted maximal effect
Conditions: C3RL4 RARE luciferase reporter, agonist, 6 h; series mostly up to 73.3 µM; activation: at the top concentration
Summary of the method: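 C3RL4 RARE-luciferase cells were seeded at 1,000/well and grown overnight at 37 C, then exposed to compounds for 6 hr at 37 C, 5% CO2. Luciferase reagent was added and luminescence was read after 30 min at room temperature.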

**Q.** For `CC(Oc1ccc(Oc2ncc(C(F)(F)F)cc2Cl)cc1)C(=O)O` (stereo not drawn), which “activation” value is on record?
**A.** -3.55% (inactive)

**Q.** With `CCOC(=O)C1(c2ccccc2)CCN(CCc2ccc(N)cc2)CC1` as the molecule, how does the “activation” value read?
**A.** 2.27% (inactive)

**Q.** With `O=C(Cc1ccccc1)OCc1ccccc1` as the molecule, how does the Potency read?
**A.** 61.6 µM (active)

**Q.** Which “activation” value does the source give for `CC(C)CC#N` here?
**A.** -0.172% [at 94.8 µM] (inactive)

**Q.** With `CCC#N` as the molecule, how does the “activation” value read?
**A.** -0.122% [at 94.8 µM] (inactive)

**Q.** With `ClCCOCOCCCl` as the molecule, how does the “activation” value read?
**A.** -1.8% [at 94.8 µM] (inactive)

**Q.** For `CC(=O)CCc1ccc2c(c1)OCO2`, which “activation” value is on record?
**A.** 2.12% (inactive)

**Q.** For `O=[N+]([O-])c1ccc2c3c(cccc13)CC2`, which “activation” value is on record?
**A.** -0.135% (inactive)

**Q.** For `CCCCN(CCCCO)N=O`, which “activation” value is on record?
**A.** 0.638% (inactive)

**Q.** Which “activation” value does the source give for `CC(C(O)c1ccccc1)N(C)C/C=C/c1ccccc1` (stereo not drawn) here?
**A.** -3.18% (inactive)

**Q.** With `c1cc[c]([Hg][c]2ccccc2)cc1` as the molecule, how does the Potency read?
**A.** 8.63 µM (active)

**Q.** For `Nc1c(Br)cc([N+](=O)[O-])cc1[N+](=O)[O-]`, which “activation” value is on record?
**A.** 0.904% [at 94.8 µM] (inactive)

**Q.** Which “activation” value does the source give for `N#CC(CCc1ccc(Cl)cc1)(Cn1cncn1)c1ccccc1` (stereo not drawn) here?
**A.** -7.03% (inactive)

**Q.** For `Cc1ccccc1CO[C@@H]1C[C@@]2(C(C)C)CC[C@]1(C)O2`, which “activation” value is on record?
**A.** -5.68% (inactive)

**Q.** For `CC(C)(C)C(=O)C(Oc1ccc(Cl)cc1)n1cncn1` (stereo not drawn), which “activation” value is on record?
**A.** -0.556% (inactive)

**Q.** Which Potency does the source give for `CC(COc1ccc(Oc2ccccc2)cc1)Oc1ccccn1` (stereo not drawn) here?
**A.** 13.7 µM (active)

**Q.** With `COC(=O)COc1ccc(Cl)cc1Cl` as the molecule, how does the “activation” value read?
**A.** -1.17% (inactive)

**Q.** For `CNC(=O)Oc1c(C(C)(C)C)cc(C)cc1C(C)(C)C`, which “activation” value is on record?
**A.** -1.05% (inactive)

**Q.** Which “activation” value does the source give for `CCCSP(=S)(OCC)Oc1ccc(Cl)cc1Cl` (stereo not drawn) here?
**A.** -7.56% (inactive)

**Q.** For `Nc1n[nH]c(N)n1`, which “activation” value is on record?
**A.** 0.65% [at 94.8 µM] (inactive)

**Q.** For `CC(=O)Nc1cc([As](=O)(O)O)ccc1O`, which “activation” value is on record?
**A.** -5.95% (inactive)

**Q.** With `CN1C(=S)CN=C(c2ccccc2)c2cc(Cl)ccc21` as the molecule, how does the “activation” value read?
**A.** -6.66% (inactive)

**Q.** With `CCOP(=S)(OCC)SCSc1ccc(Cl)cc1` as the molecule, how does the “activation” value read?
**A.** -2.09% (inactive)

**Q.** With `ClC(Br)Br` as the molecule, how does the “activation” value read?
**A.** 0.898% (inactive)

**Q.** With `CCOc1nc(C(Cl)(Cl)Cl)ns1` as the molecule, how does the “activation” value read?
**A.** -2.47% (inactive)
